The values that follow come from PubChem BioAssay (EPA / NIEHS).

SMILES strings stand for the structures. “And” between values parts separate entries of the source, which are not always exact repeats. Equal entries are not always repeated. Results filed as inconclusive are left out. A structure can be active in one record and inactive in another. The source made the active and inactive calls. Rule for the calls, unless noted: active = hit-call score of the fitted dose curve at least 0.9, where 1 is the maximum; inconclusive = response in the unintended direction; inactive = score below 0.9.

The target of assay [1] is human Norepinephrine Transporter (NET), SLC6A2 (gene 6530) (UniProt P23975). Nature of the assay: NVS_TR_hNET: NovaScreen (NVS) Transporter Assay for human Norepinephrine Transporter (NET) (AID 2283377).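 For AC50: displacement of radioligand from human NET seen as loss of scintillation signal.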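 Note: cell-free membrane protein extracted from CHO cells expressing human NET.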 In a few lines: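 In this cell-free binding screen, chemicals at 25 uM (duplicate) compete with a radioligand for CHO-derived human NET over 1 hour, with filter-based radiodetection.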
Sequence of human Norepinephrine Transporter (NET), SLC6A2 (gene 6530) (P23975 whole entry, looked up): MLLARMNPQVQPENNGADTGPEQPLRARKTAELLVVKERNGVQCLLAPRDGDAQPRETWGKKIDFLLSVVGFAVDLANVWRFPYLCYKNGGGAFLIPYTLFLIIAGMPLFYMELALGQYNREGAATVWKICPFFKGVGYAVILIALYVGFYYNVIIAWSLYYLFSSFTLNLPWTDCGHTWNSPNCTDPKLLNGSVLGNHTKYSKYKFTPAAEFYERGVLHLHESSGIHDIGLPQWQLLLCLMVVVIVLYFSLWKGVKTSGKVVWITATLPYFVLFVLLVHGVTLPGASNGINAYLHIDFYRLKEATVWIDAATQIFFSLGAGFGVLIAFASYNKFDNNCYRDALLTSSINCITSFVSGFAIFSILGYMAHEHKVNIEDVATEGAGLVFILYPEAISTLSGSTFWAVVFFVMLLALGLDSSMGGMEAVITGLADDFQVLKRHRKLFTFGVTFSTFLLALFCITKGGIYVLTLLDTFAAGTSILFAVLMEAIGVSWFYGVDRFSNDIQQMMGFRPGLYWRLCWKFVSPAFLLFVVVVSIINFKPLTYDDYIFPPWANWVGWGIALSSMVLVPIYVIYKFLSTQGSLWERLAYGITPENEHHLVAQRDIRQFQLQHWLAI

Assay [2] deals with mouse Estrogen Receptor alpha (Era), Esr1 (gene 13982) (UniProt P19785). Description: NVS_NR_mERa: NovaScreen (NVS) Nuclear Receptor Binding Assay for mouse Estrogen Receptor alpha (Era) (AID 2283378).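 Note: hit means loss of bound radioligand signal relative to DMSO.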 In a few lines:
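Cell-free radioligand binding with extracted mouse Era protein; competitive displacement of radiolabelled ligand, read by filter-based scintillation counting 18 hours after dosing. Loss of signal versus DMSO baseline taken as binding; single screening concentration 25 uM, actives followed in concentration series.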

Assay [3] deals with Agonist Androgen Response Element (ARE), AR (gene 367) (UniProt P10275). Description: OT_AR_ARELUC_AG_1440: Odyssey Thera (OT) 24-hour CHO-K1 Luciferase Assay for Agonist Androgen Response Element (ARE) (AID 2283379). The essentials:
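Luminescence increase above DMSO, read after a 24 h compound treatment of CHO-K1 cells expressing an androgen response element luciferase reporter, gives the single primary endpoint; concentration-response fitting used the positive direction.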

Assay [4] has as its target Estrogen receptor beta (Homo sapiens) (UniProt Q92731). Description: OT_ER_ERbERb_1440: Odyssey Thera (OT) 24-hour HEK293T Protein-Complementation Assay for Estrogen Receptor-beta/-beta Homodimer (AID 2283380).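 Note: fluorescence gain from ER beta LBD homodimer complementation read by laser scanning cytometry; scored as signal increase over DMSO baseline for both agonists and antagonists.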 In a few lines:
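HEK293T cells stably expressing human ER-beta LBD (aa 310-547) PCA homodimer pair, dosed 24 h; formaldehyde-fixed, Draq5-stained. Readout: increase in nuclear (agonist) or nuclear plus cytoplasmic (antagonist) fluorescence intensity versus DMSO, gain-of-signal fitting.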

Assay [5] has as its target Estrogen receptor (Homo sapiens) (UniProt P03372). Description: OT_ERa_GFPERaERE_0480: Odyssey Thera (OT) 8-hour HeLa Transcription Induction Assay for Estrogen Receptor (AID 2283381; active = hit-call score of the fitted dose curve at least 0.9, where 1 is the maximum; inactive = score below 0.9). In a few lines: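 Human cervical HeLa cells were treated for 8 hours, after which ERE-driven GFP induction was measured by fluorescence microscopy; increases over DMSO baseline defined activity.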

Assay [6] concerns the target Bile acid receptor (Homo sapiens) (UniProt Q96RI1). Description: OT_FXR_FXRSRC1_0480: Odyssey Thera (OT) 8-hour HEK293T Protein-Complementation Assay for Farnesoid X receptor/SRC-1 Co-activator (AID 2283383). The essentials: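 PCA, HEK293T, 8 h compound exposure; FXR–SRC-1 binding reconstitutes split reporter; fluorescence intensity; positive-direction fit vs DMSO.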

The target of assay [7] is Retinoic acid receptor RXR-alpha (Homo sapiens) (UniProt P19793). Description: OT_NURR1_NURR1RXRa_0480: Odyssey Thera (OT) 8-hour HEK293T Protein Complementation Assay for Nurr1/retinoid X receptor (RXR) (AID 2283385). In a few lines: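 Interaction of bait and prey reconstitutes a functional reporter, whose fluorescence was measured in HEK293T cells dosed with compound for 8 hours. Signal gain relative to DMSO defined the single endpoint.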
Sequence of Retinoic acid receptor RXR-alpha (Homo sapiens) (P19793 whole entry, looked up): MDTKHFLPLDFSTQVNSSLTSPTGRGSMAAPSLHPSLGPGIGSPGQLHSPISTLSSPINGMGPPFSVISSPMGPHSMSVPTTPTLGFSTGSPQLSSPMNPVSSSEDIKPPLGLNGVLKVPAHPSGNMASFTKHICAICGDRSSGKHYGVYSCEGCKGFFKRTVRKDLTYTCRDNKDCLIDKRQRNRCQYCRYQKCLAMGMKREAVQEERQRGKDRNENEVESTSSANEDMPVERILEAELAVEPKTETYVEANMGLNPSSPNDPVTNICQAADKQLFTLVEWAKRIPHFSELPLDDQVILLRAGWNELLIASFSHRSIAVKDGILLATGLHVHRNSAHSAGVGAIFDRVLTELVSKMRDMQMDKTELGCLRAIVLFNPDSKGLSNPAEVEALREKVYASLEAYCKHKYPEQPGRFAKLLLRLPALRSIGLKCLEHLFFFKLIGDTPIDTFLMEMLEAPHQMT

For assay [8] the target is unchanged. Nature of the assay: OT_NURR1_NURR1RXRa_1440: Odyssey Thera (OT) 24-hour HEK293T Protein Complementation Assay for Nurr1/retinoid X receptor (RXR) (AID 2283386). In a few lines:
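Steps: fragment-tagged Nurr1 and RXRα expressed in HEK293T; compounds added; after 24 h, complemented reporter quantified by fluorescence intensity; signal increase over DMSO fitted as the single endpoint.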

For assay [9], the target named is Peroxisome proliferator-activated receptor gamma (Homo sapiens) (UniProt P37231). Nature of the assay: OT_PPARg_PPARgSRC1_0480: Odyssey Thera (OT) 8-hour Protein-Complementation Assay for Peroxisome Proliferator-activated Receptor Gamma / SRC-1 Co-activator (AID 2283387). In a few lines: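 Split-YFP (IFP1/IFP2) PPARg/SRC-1 reporter, HEK293T, 37 °C, 5% CO2; 8 h compound; formaldehyde fix + Draq5; high-content imaging, N/C ratio, ≥350 cells/image, positive direction vs DMSO.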
Sequence of Peroxisome proliferator-activated receptor gamma (Homo sapiens) (P37231 whole entry, looked up, the tested form may be a part): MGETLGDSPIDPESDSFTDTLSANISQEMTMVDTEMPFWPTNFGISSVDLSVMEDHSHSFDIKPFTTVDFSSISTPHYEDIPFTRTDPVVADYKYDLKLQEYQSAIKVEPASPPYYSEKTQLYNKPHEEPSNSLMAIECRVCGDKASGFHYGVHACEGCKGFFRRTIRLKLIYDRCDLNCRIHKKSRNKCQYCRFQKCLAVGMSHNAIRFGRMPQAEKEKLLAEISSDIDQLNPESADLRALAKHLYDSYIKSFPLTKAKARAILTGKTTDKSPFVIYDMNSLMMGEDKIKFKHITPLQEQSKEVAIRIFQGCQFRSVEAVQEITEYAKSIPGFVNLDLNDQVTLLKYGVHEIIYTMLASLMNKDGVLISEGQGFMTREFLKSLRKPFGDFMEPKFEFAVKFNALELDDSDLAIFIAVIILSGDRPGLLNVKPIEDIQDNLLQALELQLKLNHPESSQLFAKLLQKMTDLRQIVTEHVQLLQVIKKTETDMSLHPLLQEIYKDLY

Assay [10] deals with human Serotonin Transporter (SERT), SLC6A4 (gene 6532) (UniProt P31645). Nature of the assay: NVS_TR_hSERT: NovaScreen (NVS) Transporter Assay for human Serotonin Transporter (SERT) (AID 2283372). The essentials:
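Human platelet membrane preparation; displacement of radioligand from serotonin transporter measured after 1 h by filtration and scintillation counting. Single 25 uM duplicate screen, then concentration series for actives, with DMSO as negative baseline.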

For assay [11], the system named is rat Norepinephrine Transporter (NET), gene 83511. Nature of the assay: NVS_TR_rNET: NovaScreen (NVS) Transporter Assay for rat Norepinephrine Transporter (NET) (AID 2283373). In a few lines:
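Competitive radioligand displacement at the rat NET using forebrain membrane preparations, 1 h incubation, filter-based scintillation readout. Primary testing in duplicate at a single 25 uM concentration; confirmed actives retested across concentrations.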

For assay [12], the target named is human Dopamine Transporter (DAT), SLC6A3 (gene 6531) (UniProt Q01959). Nature of the assay: NVS_TR_hDAT: NovaScreen (NVS) Transporter Assay for human Dopamine Transporter (DAT) (AID 2283374).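 Note: activity means loss of bound radioligand signal relative to DMSO.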 In a few lines: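 Extracted human SLC6A3 protein incubated 1 h with radioligand and test chemical; bound fraction separated on filters and counted. Single 25 uM duplicate screen preceded concentration-response follow-up; positive and negative controls on every plate.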
Sequence of human Dopamine Transporter (DAT), SLC6A3 (gene 6531) (Q01959 whole entry, looked up): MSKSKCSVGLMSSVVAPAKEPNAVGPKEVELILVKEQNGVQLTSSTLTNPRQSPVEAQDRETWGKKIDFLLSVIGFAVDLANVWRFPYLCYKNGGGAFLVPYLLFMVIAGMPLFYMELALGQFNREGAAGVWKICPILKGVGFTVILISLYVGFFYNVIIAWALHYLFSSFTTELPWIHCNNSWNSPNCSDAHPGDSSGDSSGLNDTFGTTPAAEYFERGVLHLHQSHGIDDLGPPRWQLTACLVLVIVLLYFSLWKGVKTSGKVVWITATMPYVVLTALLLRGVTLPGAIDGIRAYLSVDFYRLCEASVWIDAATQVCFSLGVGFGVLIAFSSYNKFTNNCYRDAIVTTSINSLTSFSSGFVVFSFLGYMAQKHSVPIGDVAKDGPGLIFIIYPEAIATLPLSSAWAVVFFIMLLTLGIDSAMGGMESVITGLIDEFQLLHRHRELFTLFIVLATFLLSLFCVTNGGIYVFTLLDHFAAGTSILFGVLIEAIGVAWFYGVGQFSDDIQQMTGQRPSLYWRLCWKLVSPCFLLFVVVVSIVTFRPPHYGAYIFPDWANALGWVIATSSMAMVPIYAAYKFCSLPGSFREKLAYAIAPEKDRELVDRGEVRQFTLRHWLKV

The target in assay [13] is Peroxisome proliferator-activated receptor gamma (Homo sapiens) (UniProt P37231). Nature of the assay: OT_PPARg_PPARgSRC1_1440: Odyssey Thera (OT) 24-hour Protein-Complementation Assay for Peroxisome Proliferator-activated Receptor Gamma/ SRC-1 Co-activator (AID 2283388). The essentials:
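HEK293T cells transiently transfected with PPARg and SRC-1 fused via (Gly4Ser)2 linker to split Venus YFP fragments (IFP1/IFP2) were dosed 24 h; fixed, Draq5-stained, imaged at 488/635 nm; nuclear/cytoplasmic fluorescence ratio scored versus DMSO baseline, gain-of-signal.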

For assay [14], the target named is Estrogen receptor (Homo sapiens) (UniProt P03372). Nature of the assay: OT_ERa_GFPERaERE_0120: Odyssey Thera (OT) 2-hour HeLa Transcription Induction Assay for Estrogen Receptor (AID 2283382). The essentials: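 Cells (human cervical HeLa) receive compound, incubate 2 hours, then are imaged for fluorescent reporter induction. Images are quantified by high content analysis, and activity is fitted as gain of signal against DMSO.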
Sequence of Estrogen receptor (Homo sapiens) (P03372 whole entry, looked up): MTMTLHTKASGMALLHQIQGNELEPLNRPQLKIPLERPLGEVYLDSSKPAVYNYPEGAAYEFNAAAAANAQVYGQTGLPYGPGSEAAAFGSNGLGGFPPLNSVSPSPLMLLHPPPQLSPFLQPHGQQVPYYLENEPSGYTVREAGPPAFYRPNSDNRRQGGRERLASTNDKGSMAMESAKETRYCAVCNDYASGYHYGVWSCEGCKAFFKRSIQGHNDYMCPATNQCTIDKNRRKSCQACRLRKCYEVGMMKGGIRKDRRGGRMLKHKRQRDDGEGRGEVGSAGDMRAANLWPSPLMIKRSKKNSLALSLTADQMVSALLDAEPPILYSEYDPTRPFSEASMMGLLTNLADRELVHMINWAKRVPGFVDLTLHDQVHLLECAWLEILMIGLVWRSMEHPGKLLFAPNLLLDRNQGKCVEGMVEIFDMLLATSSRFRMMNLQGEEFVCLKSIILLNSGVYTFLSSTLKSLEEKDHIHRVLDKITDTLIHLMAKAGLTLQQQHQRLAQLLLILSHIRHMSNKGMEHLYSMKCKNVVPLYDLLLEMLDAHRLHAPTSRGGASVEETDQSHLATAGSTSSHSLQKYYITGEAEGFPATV

The nature of assay [15]: CEETOX_H295R_11DCORT: CeeTox H295R High-throughput Steroidogenesis Assay for 11-Deoxycortisol (11DCORT) (AID 2283432; active = hit-call score of the fitted dose curve at least 0.9, where 1 is the maximum; inactive = score below 0.9). Particulars: actives raise or lower the signal. In a few lines: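 Steroidogenesis in human H295R cells: 48 h chemical exposure after forskolin priming, 11-deoxycortisol measured by LC-MS/MS.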
A short description of assay [16]: CEETOX_H295R_OHPREG: CeeTox H295R High-throughput Steroidogenesis Assay for OH-Pregnenolone (OHPREG) (AID 2283434; active = hit-call score of the fitted dose curve at least 0.9, where 1 is the maximum; inactive = score below 0.9). Particulars: actives raise or lower the signal. The essentials: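 Readout: HPLC-MS/MS of 17alpha-hydroxypregnenolone in medium after 48 h chemical exposure of H295R cells pretreated with forskolin. Values fitted bidirectionally relative to DMSO; chemicals reducing viability to 20–70% were retested after 10-fold dilution.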

A short description of assay [17]: CEETOX_H295R_OHPROG: CeeTox H295R High-throughput Steroidogenesis Assay for OH-Progesterone (OHPROG) (AID 2283435; active = hit-call score of the fitted dose curve at least 0.9, where 1 is the maximum; inactive = score below 0.9;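 note: human adrenal H295R cells primed 48 h with 10 µM forskolin; 17alpha-hydroxyprogesterone secreted into medium measured by HPLC-MS/MS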). Particulars: actives raise or lower the signal. The essentials: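 Steps: seed H295R cells and adhere overnight; stimulate with 10 uM forskolin for 48 h; replace with chemical-containing medium (0.1% DMSO) for 48 h; extract medium with MTBE; quantify 17alpha-hydroxyprogesterone by reverse-phase C18 HPLC-MS/MS against a 7-point curve.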

Sequence of Agonist Androgen Response Element (ARE), AR (gene 367) (P10275 whole entry, looked up): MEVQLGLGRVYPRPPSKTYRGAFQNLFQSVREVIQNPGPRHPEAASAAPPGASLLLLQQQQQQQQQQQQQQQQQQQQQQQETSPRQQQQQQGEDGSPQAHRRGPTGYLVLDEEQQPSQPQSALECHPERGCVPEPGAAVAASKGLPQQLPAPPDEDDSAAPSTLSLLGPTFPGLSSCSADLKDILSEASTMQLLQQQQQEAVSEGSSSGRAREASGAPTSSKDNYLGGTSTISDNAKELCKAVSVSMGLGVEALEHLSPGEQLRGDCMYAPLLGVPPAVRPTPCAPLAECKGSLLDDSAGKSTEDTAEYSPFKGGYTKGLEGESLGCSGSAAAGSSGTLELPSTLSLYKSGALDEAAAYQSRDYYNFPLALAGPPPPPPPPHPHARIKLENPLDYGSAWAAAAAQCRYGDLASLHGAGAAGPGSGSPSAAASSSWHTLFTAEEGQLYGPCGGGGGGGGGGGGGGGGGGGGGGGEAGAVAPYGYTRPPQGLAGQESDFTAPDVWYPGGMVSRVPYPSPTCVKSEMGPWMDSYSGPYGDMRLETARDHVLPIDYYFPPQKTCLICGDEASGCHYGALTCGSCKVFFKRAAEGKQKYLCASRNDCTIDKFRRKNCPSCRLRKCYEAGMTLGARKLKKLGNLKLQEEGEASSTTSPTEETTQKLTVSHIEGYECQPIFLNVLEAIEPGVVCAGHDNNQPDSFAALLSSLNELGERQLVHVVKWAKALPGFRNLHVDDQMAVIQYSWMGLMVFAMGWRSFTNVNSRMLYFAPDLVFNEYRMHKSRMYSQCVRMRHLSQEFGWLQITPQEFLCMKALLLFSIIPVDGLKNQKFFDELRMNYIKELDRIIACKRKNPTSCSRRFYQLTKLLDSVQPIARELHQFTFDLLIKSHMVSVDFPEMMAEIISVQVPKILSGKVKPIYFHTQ
Sequence of Estrogen receptor beta (Homo sapiens) (Q92731 whole entry, looked up, the tested form may be a part): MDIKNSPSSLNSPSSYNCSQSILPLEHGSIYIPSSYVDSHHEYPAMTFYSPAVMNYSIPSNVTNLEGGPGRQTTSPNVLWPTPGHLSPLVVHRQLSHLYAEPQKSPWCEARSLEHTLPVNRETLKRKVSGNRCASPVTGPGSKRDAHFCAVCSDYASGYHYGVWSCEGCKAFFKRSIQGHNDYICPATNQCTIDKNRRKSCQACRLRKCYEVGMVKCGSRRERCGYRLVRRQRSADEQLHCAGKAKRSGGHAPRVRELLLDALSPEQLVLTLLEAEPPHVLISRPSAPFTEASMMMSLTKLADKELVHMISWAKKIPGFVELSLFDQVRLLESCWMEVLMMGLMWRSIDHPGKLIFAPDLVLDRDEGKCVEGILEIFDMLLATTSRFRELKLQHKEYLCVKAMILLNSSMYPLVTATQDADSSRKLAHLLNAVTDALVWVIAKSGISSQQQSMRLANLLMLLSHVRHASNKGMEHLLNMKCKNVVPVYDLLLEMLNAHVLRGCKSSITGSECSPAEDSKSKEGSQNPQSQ
Sequence of mouse Estrogen Receptor alpha (Era), Esr1 (gene 13982) (P19785 whole entry, looked up): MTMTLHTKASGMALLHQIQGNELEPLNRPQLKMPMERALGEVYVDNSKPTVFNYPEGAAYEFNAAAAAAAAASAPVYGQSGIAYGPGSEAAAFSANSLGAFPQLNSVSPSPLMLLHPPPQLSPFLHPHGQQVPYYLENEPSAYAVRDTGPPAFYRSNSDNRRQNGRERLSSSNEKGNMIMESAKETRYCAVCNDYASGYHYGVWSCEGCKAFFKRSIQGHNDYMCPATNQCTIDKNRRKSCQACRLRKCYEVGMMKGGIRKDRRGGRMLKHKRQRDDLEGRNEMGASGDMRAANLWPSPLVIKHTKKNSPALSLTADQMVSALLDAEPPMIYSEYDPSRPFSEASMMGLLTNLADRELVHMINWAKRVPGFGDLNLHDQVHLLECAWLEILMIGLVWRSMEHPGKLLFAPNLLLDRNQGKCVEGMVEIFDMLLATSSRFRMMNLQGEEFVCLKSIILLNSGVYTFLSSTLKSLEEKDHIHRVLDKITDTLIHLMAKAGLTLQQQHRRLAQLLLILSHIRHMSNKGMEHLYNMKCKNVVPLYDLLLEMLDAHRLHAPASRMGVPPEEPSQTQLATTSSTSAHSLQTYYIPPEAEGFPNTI

As a reminder, the AC50 is the concentration at which the activity in the assay is half-maximal. `CCCCCCCCCCCCCCCCOS(=O)(=O)O`: the AC50 was 19.6 µM (active) in [1] and 7.04 µM (active) in assay [2]. Further, the result in assay [3], in assay [4], in [5], in assay [6], in assay [7] and in assay [8] was inactive. The compound was called inactive in [9].

On to `c1ccc(C(O[C@@H]2CCCN(CCc3ccc4c(c3)OCO4)C2)c2ccccc2)cc1`, for which the compound was called inactive in [10], in assay [5], in assay [7], in assay [9] and in [13]. Besides, the AC50 is 11.4 µM (active) in assay [11]; 0.063 µM (active) in assay [12]; 4.2 µM (active) in assay [1]; 25 µM (active) in [2]; 38.5 µM (active) in assay [4]; 89 µM (active) in assay [7]. Further, the concentration at half-maximal activity (AC50) in assay [8] is 77.7 µM (active) and 81.9 µM (active).

On to `OCc1ccccc1`, for which the compound was called inactive in assay [12], in assay [3], in assay [4], in [5], in assay [7] and in [8]. Moreover, the compound was classed as inactive in [9].

In the case of `OCCOCCOCCO`, the result in [10], in [1], in [2], in [3], in assay [4] and in [5] was inactive. Moreover, the compound was called inactive in assay [7], in [8], in [9] and in assay [13]. Further, in assay [12], the AC50 is 6.63 µM (active).

For the compound `CCn1nc(C)c2c1C(=O)NCC(c1ccc(O)cc1)=N2`, the compound was classed as inactive in assay [11], in [12], in assay [4], in [5], in assay [14] and in assay [7]. Moreover, the result in [8], in assay [9], in [13], in assay [15] and in assay [16] was inactive. Further, the half-maximal activity concentration (AC50) in [8] is 21.4 µM (active); in assay [17] it was 2.63 µM (active).

In the case of `COS(C)(=O)=O`, the call in assay [2], in [5], in assay [7], in assay [8], in assay [9] and in [13] was inactive.

For the compound `O=C(O)c1cccc(C[C@@H]2COc3ccc(OCc4nc5cc(F)ccc5s4)cc3[C@@H]2O)c1`, the compound was called inactive in assay [1], in [2], in assay [4], in [5], in assay [7] and in [8].

As to `O=C(NO)C1(NS(=O)(=O)c2ccc(Oc3ccc(F)cc3)cc2)CCOCC1`, in [12], the AC50 is 8.77 µM (active). Further, the outcome in [4], in assay [5], in assay [7], in assay [9] and in assay [13] was inactive.
